The nature of test [1]: optical density shifts of acrAB sulA E. coli – strain DRC41, OD650, 48 h, E. coli filamentation inducer project, primary screen (AID 1152).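 Note: E. coli MC1000 strain DRC41 lacking acrAB efflux pump and sulA.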 To be noted: higher = more signal, called active from +8 up or from −8 down.
Test [2] in a line: probe aLefty1 binding on compound microarray – biochemical, small-molecule microarray, 635/667 nm fluorescence, primary screen (AID 1153).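 Note: score merges spot fluorescence with signal-to-noise ratio from the scanned slide images.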 To be noted: higher = more signal.
Test [3] can be described thus: plasmodial surface anion channel blockers, osmotic lysis – cell-based, P. falciparum Indochina, OD700, 1 h, primary screen (AID 1154). To be noted: P. falciparum Indochina infected RBC osmotic lysis, higher = more signal, called active from +8 up or from −8 down.
Test [4] in a line: plasmodial surface anion channel blockers, osmotic lysis – cell-based, P. falciparum Indochina, OD700, 2 h, primary screen (AID 1155).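 Note: lysis reports solute entry through the parasite surface anion channel PSAC.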 To be noted: P. falciparum Indochina infected erythrocytes, higher = more signal, called active from +8 up or from −8 down.
Test [5] in a line: changes in parasitized red cell lysis, either direction – P. falciparum Indochina, OD700, 3 h, PSAC antagonist project, primary screen (AID 1156). The settings on record: P. falciparum-infected erythrocytes, osmotic lysis, higher = more signal, called active from +8 up or from −8 down.
Test [6] is described as follows: plasmodial surface anion channel blockers, osmotic lysis – cell-based, P. falciparum Indochina, OD700, 18 h, primary screen (AID 1157). The settings on record: P. falciparum Indochina infected erythrocytes, osmotic lysis OD700, 18 h; higher = more signal, called active from +8 up or from −8 down.
Test [7] in a line: S6 kinase pathway phospho-S6 level changes – cell-based, A549, cytoblot, luminescence, serum-stimulated, primary screen (AID 1158).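 Note: serum-stimulated A549 lung adenocarcinoma cells; signal is phosphorylated S6 detected by cytoblot immunostaining with HRP secondary.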 To be noted: 5 h, higher = more signal.
Test [8] has as its target NADPH oxidase 2 (Homo sapiens) (UniProt P04839). Put plainly: compounds shifting NOX2 Amplex Red fluorescence – cell-based, HEK293-NOX2, PMA-stimulated, NOX inhibitor project, primary screen (AID 1159). Note: test concentration not given here. To be noted: 45 min, higher = more signal, called active from +8 up or from −8 down.
Test [9] concerns the target NADPH oxidase 4 (Homo sapiens) (UniProt Q9NPH5). Put plainly: compounds shifting NOX4 Amplex Red fluorescence – cell-based, HEK293-NOX4, tetracycline-induced, NOX inhibitor project, primary screen (AID 1160). The settings on record: HEK293-NOX4, Amplex Red H2O2 fluorescence, 45 min; higher = more signal, called active from +8 up or from −8 down.
For test [10], the target named is NADPH oxidase 5 (Homo sapiens) (UniProt Q96PH1). Put plainly: compounds shifting NOX5 Amplex Red fluorescence – cell-based, HEK293-NOX5, NOX inhibitor project, primary screen (AID 1161). To be noted: HEK293-NOX5, ionomycin, 45 min, higher = more signal.
The nature of test [11]: compound effects on lung adenocarcinoma cell viability – A549, calcein-AM fluorescence, 48 h, basal, profiling panel (AID 1162). Note: test concentration not given here. The settings on record: higher = more signal.
Test [12] in a line: compound effects on differentiated 3T3-L1 adipocyte viability – cell-based, 3T3-L1 adipocytes, calcein-AM fluorescence, 48 h, basal, profiling panel (AID 1163). Note: test concentration not given here. The settings on record: 3T3-L1 adipocytes viability, higher = more signal.
Test [13] can be described thus: compound effects on hepatocellular carcinoma cell viability – HepG2, calcein-AM fluorescence, 48 h, basal, profiling panel (AID 1164). Note: test concentration not given here. To be noted: higher = more signal.
Test [14] can be described thus: compound effects on multiple myeloma cell viability – MM1S, calcein-AM fluorescence, 48 h, basal, profiling panel (AID 1165).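 Note: viability of MM1S multiple myeloma cells under basal unstimulated conditions; test concentration not given here.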 To be noted: higher = more signal.
Test [15] is described as follows: calcein-AM signal in unstimulated myeloma cells – cell-based, calcein-AM fluorescence, 48 h, PK04 Diversity Set, profiling panel (AID 1166).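 Note: cells grown under basal conditions without added stimulus; test concentration not given here.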 The settings on record: RPMI8226 myeloma viability, higher = more signal.
Test [16] can be described thus: JC-1 mitochondrial signal, unstimulated HepG2 cells – cell-based, JC-1 fluorescence, 24 h, 100 nL compound, profiling panel (AID 1167). Note: test concentration not given here. To be noted: HepG2 mitochondrial potential, higher = more signal.
Test [17] can be described thus: JC-1 mitochondrial signal, unstimulated adipocytes – cell-based, JC-1 fluorescence, 3T3-L1 adipocytes, 24 h, 100 nL compound, profiling panel (AID 1168). Note: test concentration not given here. The settings on record: JC-1 mitochondrial fluorescence, higher = more signal, called active from +8 up or from −8 down.
Test [18] is described as follows: JC-1 mitochondrial signal, unstimulated myeloma cells – cell-based, JC-1 fluorescence, RPMI8226, 24 h, 100 nL compound, profiling panel (AID 1169). Note: test concentration not given here. The settings on record: JC-1 mitochondrial potential fluorescence, higher = more signal.
Test [19] can be described thus: JC-1 mitochondrial signal, unstimulated MM1S myeloma – cell-based, JC-1 fluorescence, 24 h, 100 nL compound, profiling panel (AID 1170). Note: test concentration not given here. To be noted: MM1S mitochondrial potential, higher = more signal.
Test [20] is described as follows: resazurin metabolic signal in A549 cells – cell-based, resazurin fluorescence, 24 h, PK04 Diversity Set, profiling panel (AID 1171). Note: test concentration not given here. The settings on record: A549 viability, higher = more signal, called active from +8 up or from −8 down. On the technique in general: Alamar Blue is a resazurin reagent that responds to reducing activity.

Calls of active or inactive are those of the source.

Sequence of NADPH oxidase 4 (Homo sapiens) (Q9NPH5 whole entry, looked up): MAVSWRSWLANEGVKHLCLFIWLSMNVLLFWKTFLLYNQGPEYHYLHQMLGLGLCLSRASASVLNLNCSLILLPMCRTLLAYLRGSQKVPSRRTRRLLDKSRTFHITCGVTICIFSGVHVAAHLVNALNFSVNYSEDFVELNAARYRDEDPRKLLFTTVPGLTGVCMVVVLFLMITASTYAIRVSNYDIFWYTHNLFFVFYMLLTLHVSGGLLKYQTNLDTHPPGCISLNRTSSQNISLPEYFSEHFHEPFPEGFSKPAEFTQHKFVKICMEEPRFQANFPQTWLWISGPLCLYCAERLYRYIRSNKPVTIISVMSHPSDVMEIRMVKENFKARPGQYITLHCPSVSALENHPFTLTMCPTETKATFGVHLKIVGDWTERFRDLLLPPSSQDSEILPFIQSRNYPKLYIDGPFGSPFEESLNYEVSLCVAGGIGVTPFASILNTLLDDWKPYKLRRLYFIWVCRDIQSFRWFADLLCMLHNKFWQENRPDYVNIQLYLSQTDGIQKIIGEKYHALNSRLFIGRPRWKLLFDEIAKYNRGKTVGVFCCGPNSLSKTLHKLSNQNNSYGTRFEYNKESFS
Sequence of NADPH oxidase 2 (Homo sapiens) (P04839 whole entry, looked up): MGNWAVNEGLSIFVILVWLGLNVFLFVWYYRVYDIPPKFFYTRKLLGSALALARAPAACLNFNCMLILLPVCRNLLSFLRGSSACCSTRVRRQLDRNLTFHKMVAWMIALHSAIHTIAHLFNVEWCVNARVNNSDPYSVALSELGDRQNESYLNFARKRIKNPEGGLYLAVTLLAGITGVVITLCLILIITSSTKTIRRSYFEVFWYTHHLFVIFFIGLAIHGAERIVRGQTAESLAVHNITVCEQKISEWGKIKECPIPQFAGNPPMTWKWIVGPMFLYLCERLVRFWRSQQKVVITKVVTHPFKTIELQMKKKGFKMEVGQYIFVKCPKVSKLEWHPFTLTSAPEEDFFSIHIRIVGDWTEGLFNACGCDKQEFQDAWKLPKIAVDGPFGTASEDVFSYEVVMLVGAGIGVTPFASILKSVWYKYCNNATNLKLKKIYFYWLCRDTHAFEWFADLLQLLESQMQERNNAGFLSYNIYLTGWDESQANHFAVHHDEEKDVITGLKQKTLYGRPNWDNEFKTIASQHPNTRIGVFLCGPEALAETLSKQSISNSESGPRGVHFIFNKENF
Sequence of NADPH oxidase 5 (Homo sapiens) (Q96PH1 whole entry, looked up): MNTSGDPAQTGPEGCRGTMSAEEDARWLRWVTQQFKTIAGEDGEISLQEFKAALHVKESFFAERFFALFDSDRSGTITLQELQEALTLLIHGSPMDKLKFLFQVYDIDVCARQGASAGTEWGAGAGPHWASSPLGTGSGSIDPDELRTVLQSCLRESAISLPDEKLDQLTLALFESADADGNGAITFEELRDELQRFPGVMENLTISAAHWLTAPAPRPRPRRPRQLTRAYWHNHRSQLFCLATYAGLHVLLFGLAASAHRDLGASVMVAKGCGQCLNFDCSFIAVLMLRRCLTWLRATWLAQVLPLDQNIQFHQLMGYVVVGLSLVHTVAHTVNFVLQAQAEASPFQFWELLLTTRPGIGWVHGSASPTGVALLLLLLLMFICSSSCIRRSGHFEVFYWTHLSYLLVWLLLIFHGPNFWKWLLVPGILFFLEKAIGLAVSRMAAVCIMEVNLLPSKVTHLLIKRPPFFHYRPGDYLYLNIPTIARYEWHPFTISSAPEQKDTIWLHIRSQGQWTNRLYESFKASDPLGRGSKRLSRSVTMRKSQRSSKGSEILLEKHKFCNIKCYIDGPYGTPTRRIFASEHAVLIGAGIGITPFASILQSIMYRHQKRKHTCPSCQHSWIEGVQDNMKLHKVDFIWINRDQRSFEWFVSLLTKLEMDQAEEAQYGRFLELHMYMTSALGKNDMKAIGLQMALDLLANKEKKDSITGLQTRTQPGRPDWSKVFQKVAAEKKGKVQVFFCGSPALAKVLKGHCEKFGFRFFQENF

As for `Cc1ccc(S(=O)(=O)N2[C@@H](c3ccccc3)C(C(=O)O)=CC[C@H]2c2ccccc2)cc1`, the z-score in test [1] is -1.57 (inactive); in [3], 0.432 (inactive); in [4], 0.798 (inactive); in test [5], 0.605 (inactive); in test [6] it was 0.83 (inactive); in test [7], -0.259. The z-score in test [8] is -0.127 (inactive); in [9], -0.375 (inactive); in [10], -2.32; in test [11], -0.0225; in [12] it was -0.426; in test [13] it was -0.335. Besides, the z-score in [14] was -0.107; in [15] it was -1.25; in test [16], -0.923; in [17], -0.17 (inactive); in [18] it was 0.621; in test [19], 0.675. The z-score in test [20] is -1.08 (inactive). The composite z-score in [2] is -0.0501.

`O=C1O[C@@H](c2ccccc2)[C@@H](c2ccccc2)N2[C@@H](c3ccccc3OCCO)[C@]3(C(=O)Nc4ccc(C#CC5=CCCCC5)cc43)[C@@H](C(=O)O)[C@H]12`: the z-score in test [1] is 1.72 (inactive); in test [3], -1.69 (inactive); in test [4], -2.47 (inactive); in [5], -13.4 (active); in [6], -2.89 (inactive); in test [7] it was 0.661. The z-score was 2.26 (inactive) in test [8]; -2.11 (inactive) in test [9]; -2.75 in [10]; -1 in test [11]; 1.61 in test [12]; -0.992 in test [13]. The z-score is -3.39 in test [14]; -4.65 in [15]; -3.81 in test [16]; 4.74 (inactive) in test [17]; -1.07 in test [18]; -0.999 in [19]. Besides, in test [20], the z-score is 0.289 (inactive). The same compound registered a composite z-score in test [2] of 0.19.

`NC(=O)[C@H]1[C@@H]2C(=O)O[C@@H](c3ccccc3)[C@@H](c3ccccc3)N2[C@@H](c2ccc(O)cc2)[C@]12C(=O)Nc1ccc(C#CCCO)cc12`: the z-score in test [1] was -0.331 (inactive); in test [3], 5.17 (inactive); in [4] it was 0.92 (inactive); in [5], 0.696 (inactive); in test [6], 0.442 (inactive); in test [7] it was -0.289. The z-score in test [8] is 0.482 (inactive); in [9], -0.661 (inactive); in test [10] it was 0.563; in [11], -0.191; in test [12], -0.0912; in test [13], 0.0926. Also, the z-score in [14] is -0.664; in test [15] it was 0.0381; in test [16] it was -1.59; in test [17], -0.699 (inactive); in test [18], -0.583; in [19] it was 0.196. Also, the z-score in [20] was -0.0774 (inactive). In [2], this compound gave a composite z-score of -0.0559.

For the compound `O=C1O[C@@H](c2ccccc2)[C@@H](c2ccccc2)N2[C@@H](c3ccc(OCCO)cc3)[C@]3(C(=O)Nc4ccc(C#CCCO)cc43)[C@@H](C(=O)N3CCN(c4ncccn4)CC3)[C@H]12`, the z-score is 0.533 (inactive) in [1]; 3.54 (inactive) in test [3]; 1.71 (inactive) in test [4]; -1.56 (inactive) in test [5]; 0.664 (inactive) in [6]; -0.436 in test [7]. The z-score in [8] was 2 (inactive); in [9], 0.677 (inactive); in test [10] it was 0.589; in [11], 0.848; in [12] it was 0.38; in test [13], -0.17. For the same compound, the z-score is 0.0057 in test [14]; 0.442 in [15]; 0.0349 in test [16]; 1.88 (inactive) in [17]; -0.623 in test [18]; 0.173 in [19]. Further, in [20], the z-score is 0.293 (inactive). The same compound registered a composite z-score in test [2] of 0.242.

Turning to `CO[C@@H]1COC(=O)CC=C[C@H](C)COC(=O)[C@H](Cc2ccccc2)NC(=O)CC=C[C@H]1C`, the z-score is 0.106 (inactive) in test [1]; -0.0544 (inactive) in [3]; -0.866 (inactive) in test [4]; -0.295 (inactive) in test [5]; -1.49 (inactive) in test [6]; 0.681 in [7]. Further, the z-score in test [8] is -0.486 (inactive); in [9] it was 0.845 (inactive); in test [10], 0.528; in test [11], 0.392; in test [12], 0.509; in [13], 0.674. For the same compound, the z-score in [14] is 0.305; in test [15], 0.333; in test [16] it was 0.883; in test [17] it was 0.258 (inactive); in [18] it was -0.146; in [19], -0.597. Moreover, the z-score in [20] was -0.145 (inactive). This compound also registered a composite z-score in [2] of -0.358.

The values above are taken from PubChem BioAssay.
